# From PubChem BioAssay AID588649 (The Scripps Research Institute Molecular Screening Center, 2011)
# The other results are listed elsewhere or left out. A number with no mark means an inactive call. Active and inactive are the calls of the source. Cut-off read from the data, not from the text of the source: active = inhibition above about 40%; inactive = the rest.
# Tested on: Fam108b (ABHD17B) [Mus musculus]
# Assay: inhibition of mouse Fam108b by HTS hits, late-stage follow-up, biochemical, gel-based ABPP, soluble recombinant form (AID 588649)
# Settings: fluorophosphonate probe, at 20 µM, active compounds read high
row,SMILES,inhibition
1,COc1ccc(NS(=O)(=O)c2cc(NC(=O)CC(=O)c3ccc([N+](=O)[O-])cc3)ccc2C)cc1,25%
2,Cc1ccc(S(=O)(=O)N=C2C=C(Sc3ncn[nH]3)C(=O)c3ccccc32)cc1,90% (active)
3,COc1ccc(/C=C/C(=O)OCC(=O)Nc2cccc(Oc3ccccc3)c2)c(OC)c1,90% (active)
4,Nc1ccc2nc3c(=O)[nH]c(=S)[nH]c3nc2c1,0%
5,CC[N+](C)(CC)CCC[n+]1c(-c2ccccc2)c2cc(N)ccc2c2ccc(N)cc21,25%
6,O=C(Nc1ccc(-c2csc(Nc3cccc(C(F)(F)F)c3)n2)cc1)c1cccc(C(F)(F)F)c1,85% (active)
7,O=C(NNc1c2ccccc2nc2ccccc12)c1cc2ccccc2cc1O,10%
8,Oc1c(Cl)cc(Cl)c(Cl)c1Cc1c(O)c(Cl)cc(Cl)c1Cl,65% (active)
